206 variants from a collection of fitness landscapes (doi:10.1126/science.1257360) can be followed below.

Over roughly 140,000 sequences, “enrichment ratio after two sorts for PhoP signalling” has its median near 0; the highest 2% begin near 11. This is one part of a sample in which the highest values are shown more often than they occur.

First the molecules themselves.
B1: PhoQ; a variant is named by its letters at X, in order, P23837 (parent)
chain: MKKLLRLFFPLSLRVRFLLATAAVVLVLSLAYGMVALIGYSVSFDKTTFRLLRGESNLFYTLAKWENNKLHVELPENIDKQSPTMTLIYDENGQLLWAQRDVPWLMKMIQPDWLKSNGFHEIEADVNDTSLLLSGDHSIQQQLQEVREDDDDAEMTHSVAVNVYPATSRMPKLTIVVVDTIPVELKSSYMVWSWFIYVLSANLLLVIPLLWVAAWWSLRPIEALAKEVRELEEHNRELLNPATTRELTSLVRNLNRLLKSERERYDKYRTTLTDLTHSLKTPLXXLQXXLRSLRSEKMSVSDAEPVMLEQISRISQQIGYYLHRASMRGGTLLSRELHPVAPLLDNLTSALNKVYQRKGVNISLDISPEISFVGEQNDFVEVMGNVLDNACKYCLEFVEISARQTDEHLYIVVEDDGPGIPLSKREVIFDRGQRVDTLRPGQGVGLAVAREITEQYEGKIVAGESMLGGARMEVIFGRQHSAPKDE

The experiment covers variants of B1. The experiment is described as follows: enrichment ratio after two sorts for PhoP signalling (ratio (wild type AVST 3.29)); higher = more functional. The following applies: with PhoP (E. coli).
With MNDG, the enrichment ratio was at most 0.25.

Regarding GVPD, the enrichment ratio was at most 0.25.

With VQKT, the enrichment ratio was at most 0.25.

On to RQKC, for which the enrichment ratio was at most 0.25.

For the variant HSFA, the enrichment ratio is at most 0.25.

In the case of ICYS, the enrichment ratio was at most 0.25.

For the variant FLCS, the enrichment ratio is at most 0.25.

TMVF: the enrichment ratio is at most 0.25.

As to HIMC, the enrichment ratio is 48.5.

Turning to ATMC, the enrichment ratio was 11.2.

In the case of GGMC, the enrichment ratio was at most 0.25.

For the variant RGMC, the enrichment ratio was at most 0.25.

Turning to TKMC, the enrichment ratio was found to be 77.6.

For HRMC, the enrichment ratio is at most 0.25.

HKMC: the enrichment ratio was at most 0.25.

HFMC: the enrichment ratio is at most 0.25.

In the case of TGMC, the enrichment ratio stood at 31.9.

As to ASMC, the enrichment ratio was 12.1.

Take NSMC: the enrichment ratio was at most 0.25.

With PTMC, the enrichment ratio was at most 0.25.

Turning to AARL, the enrichment ratio is at most 0.25.

Take DMIF: the enrichment ratio was at most 0.25.

PFMC: the enrichment ratio was at most 0.25.

With FSMC, the enrichment ratio was 16.1.

For KFMC, the enrichment ratio is at most 0.25.

For SGFC, the enrichment ratio was at most 0.25.

As to TIMC, the enrichment ratio stood at 9.

As for TFMC, the enrichment ratio was determined as 16.5.

Turning to HGMC, the enrichment ratio is 13.3.

With NGMC, the enrichment ratio is at most 0.25.

As for KSMC, the enrichment ratio was at most 0.25.

Take FCMC: the enrichment ratio is at most 0.25.

As to TRMC, the enrichment ratio stood at 2.53.

Consider SGMC, for which the enrichment ratio amounted to 12.8.

On to KDFY, for which the enrichment ratio was at most 0.25.

EPYY: the enrichment ratio is at most 0.25.

As for FDYI, the enrichment ratio is at most 0.25.

QVCS: the enrichment ratio was at most 0.25.

As for LEAV, the enrichment ratio was at most 0.25.

In the case of REVC, the enrichment ratio is at most 0.25.

Take FGTK: the enrichment ratio was at most 0.25.

Regarding RCMC, the enrichment ratio was at most 0.25.

As to ACMM, the enrichment ratio is 14.1.

With HKMM, the enrichment ratio was at most 0.25.

On to ANMM, for which the enrichment ratio turned out to be 32.7.

Turning to MEMM, the enrichment ratio worked out at 0.38.

With TKMM, the enrichment ratio is 31.6.

For AVMM, the enrichment ratio stood at 52.7.

In the case of FVMM, the enrichment ratio was determined as 8.76.

Consider TVMM, for which the enrichment ratio came to 0.563.

In the case of ANRM, the enrichment ratio was at most 0.25.

Turning to ANRA, the enrichment ratio was at most 0.25.

Consider HPRS, for which the enrichment ratio was at most 0.25.

For SFMM, the enrichment ratio amounted to 0.454.

Consider EPTF, for which the enrichment ratio was at most 0.25.

Regarding ATNR, the enrichment ratio was at most 0.25.

With FVFQ, the enrichment ratio is at most 0.25.

For the variant DMFY, the enrichment ratio is at most 0.25.

On to NDFH, for which the enrichment ratio is at most 0.25.

As for YEAF, the enrichment ratio is at most 0.25.

Consider WSCA, for which the enrichment ratio was at most 0.25.

As for AKMM, the enrichment ratio came to 30.4.

With APMM, the enrichment ratio was at most 0.25.

For the variant AHMM, the enrichment ratio is at most 0.25.

Consider ADMM, for which the enrichment ratio was at most 0.25.

As to ASMM, the enrichment ratio is 41.3.

Consider VRMM, for which the enrichment ratio was at most 0.25.

On to AAMM, for which the enrichment ratio stood at 13.

Regarding ARMM, the enrichment ratio was 5.29.

AAPM: the enrichment ratio came to 4.08.

As for AIMM, the enrichment ratio amounted to 35.5.

Turning to AYMM, the enrichment ratio was at most 0.25.

Consider IEAL, for which the enrichment ratio is at most 0.25.

Regarding NQSL, the enrichment ratio is at most 0.25.

Consider PQWK, for which the enrichment ratio was at most 0.25.

For the variant SKWQ, the enrichment ratio is at most 0.25.

As for TVHE, the enrichment ratio is at most 0.25.

For KCME, the enrichment ratio is at most 0.25.

As to HCSH, the enrichment ratio is at most 0.25.

Take SPSH: the enrichment ratio was at most 0.25.

Regarding TVME, the enrichment ratio is 11.7.

Consider KSSH, for which the enrichment ratio was at most 0.25.

In the case of TSSH, the enrichment ratio amounted to 11.3.

For the variant TVSH, the enrichment ratio was found to be 15.9.

TVCE: the enrichment ratio came out at 13.5.

PVME: the enrichment ratio is at most 0.25.

On to TVCI, for which the enrichment ratio was determined as 0.444.

On to TSKH, for which the enrichment ratio is at most 0.25.

With HTVK, the enrichment ratio is at most 0.25.

With KMRS, the enrichment ratio is at most 0.25.

For the variant IPKF, the enrichment ratio is at most 0.25.

Turning to AQWL, the enrichment ratio is at most 0.25.

In the case of PAAR, the enrichment ratio was at most 0.25.

In the case of LETM, the enrichment ratio is at most 0.25.

As for RMVY, the enrichment ratio is at most 0.25.

NVCS: the enrichment ratio is at most 0.25.

For the variant PVCS, the enrichment ratio is at most 0.25.

On to PVCA, for which the enrichment ratio was at most 0.25.

Consider TVCA, for which the enrichment ratio was 14.5.

Take TVCS: the enrichment ratio is 11.4.

For SPCA, the enrichment ratio is at most 0.25.

On to PKSQ, for which the enrichment ratio was at most 0.25.

As for RQKT, the enrichment ratio was at most 0.25.

As for IWNV, the enrichment ratio was at most 0.25.

As for LQKK, the enrichment ratio is at most 0.25.

As to LFFM, the enrichment ratio was at most 0.25.

For ITFY, the enrichment ratio is at most 0.25.

Consider WWLL, for which the enrichment ratio is at most 0.25.

In the case of IQCS, the enrichment ratio is at most 0.25.

Take WQCS: the enrichment ratio is at most 0.25.

On to SNNW, for which the enrichment ratio turned out to be 1.31.

In the case of SNIF, the enrichment ratio was at most 0.25.

For the variant LNAI, the enrichment ratio is at most 0.25.

For the variant SQCS, the enrichment ratio was found to be 14.7.

For SFAI, the enrichment ratio is at most 0.25.

With SNAI, the enrichment ratio was 22.

Take SNCS: the enrichment ratio turned out to be 19.6.

GFWW: the enrichment ratio is 1.03.

As to LGGY, the enrichment ratio was at most 0.25.

As for ESVH, the enrichment ratio was at most 0.25.

Regarding PMVM, the enrichment ratio was at most 0.25.

As to KCTF, the enrichment ratio is at most 0.25.

As to KCTV, the enrichment ratio is at most 0.25.

Regarding TCTF, the enrichment ratio was 12.4.

As for GMTV, the enrichment ratio was determined as 0.937.

For the variant LSTF, the enrichment ratio is at most 0.25.

Take TCTV: the enrichment ratio is 12.6.

In the case of LQSN, the enrichment ratio is at most 0.25.

Take PMKC: the enrichment ratio was at most 0.25.

As to AKDL, the enrichment ratio is at most 0.25.

As for NKTC, the enrichment ratio is at most 0.25.

On to MFTC, for which the enrichment ratio was at most 0.25.

As to MESC, the enrichment ratio is 10.2.

MEFC: the enrichment ratio turned out to be 12.8.

Turning to MEFA, the enrichment ratio is at most 0.25.

For the variant METC, the enrichment ratio worked out at 45.8.

MKFC: the enrichment ratio is at most 0.25.

For the variant LQYS, the enrichment ratio was at most 0.25.

For KENY, the enrichment ratio was at most 0.25.

For the variant IMSK, the enrichment ratio is at most 0.25.

Turning to EIPN, the enrichment ratio was at most 0.25.

Turning to MESG, the enrichment ratio is 15.7.

In the case of NESG, the enrichment ratio is at most 0.25.

Consider PESG, for which the enrichment ratio is at most 0.25.

For QESN, the enrichment ratio amounted to 5.1.

With TESG, the enrichment ratio came to 24.9.

Regarding SRSG, the enrichment ratio was at most 0.25.

With PLSG, the enrichment ratio was at most 0.25.

Regarding TESN, the enrichment ratio was 20.2.

Take SLSG: the enrichment ratio was 11.8.

As to MRSG, the enrichment ratio was at most 0.25.

As for QESG, the enrichment ratio was 6.03.

Regarding MESN, the enrichment ratio came to 7.39.

Turning to GKLS, the enrichment ratio is at most 0.25.

For SVRW, the enrichment ratio is at most 0.25.

As to RDAA, the enrichment ratio is at most 0.25.

Consider KNCK, for which the enrichment ratio is at most 0.25.

Take VGMN: the enrichment ratio was at most 0.25.

Turning to HWYH, the enrichment ratio is at most 0.25.

Regarding IYMC, the enrichment ratio is at most 0.25.

With EKVI, the enrichment ratio was at most 0.25.

As for HFDW, the enrichment ratio is at most 0.25.

In the case of HAFN, the enrichment ratio is at most 0.25.

With EAES, the enrichment ratio is at most 0.25.

Consider SQSG, for which the enrichment ratio came to 6.12.

On to AESN, for which the enrichment ratio stood at 11.

Take KYSG: the enrichment ratio was at most 0.25.

Consider AESG, for which the enrichment ratio was 25.4.

Take SCSG: the enrichment ratio came out at 20.2.

Regarding AKSG, the enrichment ratio was 5.13.

For the variant STSG, the enrichment ratio came to 8.56.

On to SESG, for which the enrichment ratio stood at 28.9.

As to FCSG, the enrichment ratio was at most 0.25.

In the case of LITF, the enrichment ratio is at most 0.25.

Take ATGN: the enrichment ratio stood at 3.43.

On to HEMV, for which the enrichment ratio is at most 0.25.

For the variant SNVC, the enrichment ratio was determined as 11.5.

Take SNMH: the enrichment ratio was found to be 11.9.

As for SLVC, the enrichment ratio is at most 0.25.

As to SNVG, the enrichment ratio stood at 3.21.

For the variant HEMR, the enrichment ratio is at most 0.25.

HEMI: the enrichment ratio was 12.7.

Turning to SNWR, the enrichment ratio is at most 0.25.

For PGVC, the enrichment ratio was at most 0.25.

As for SNCH, the enrichment ratio stood at 7.35.

Regarding TGVC, the enrichment ratio was found to be 16.8.

In the case of GGVC, the enrichment ratio was at most 0.25.

ANPD: the enrichment ratio is at most 0.25.

In the case of TGHW, the enrichment ratio was at most 0.25.

As to KVMG, the enrichment ratio was at most 0.25.

For IFMF, the enrichment ratio was at most 0.25.

Take WNFI: the enrichment ratio is at most 0.25.

Regarding ILYP, the enrichment ratio was at most 0.25.

Regarding PDCM, the enrichment ratio was at most 0.25.

On to SNFE, for which the enrichment ratio was at most 0.25.

On to SNLW, for which the enrichment ratio was 7.18.

On to SNMD, for which the enrichment ratio amounted to 1.49.

As for GNVG, the enrichment ratio is 2.06.

As to SNMA, the enrichment ratio was determined as 7.05.

As for SNHE, the enrichment ratio is at most 0.25.

On to GIVC, for which the enrichment ratio came to 4.3.

For SNMW, the enrichment ratio was 3.59.

For the variant GNVC, the enrichment ratio came to 11.6.

For SNMG, the enrichment ratio turned out to be 12.5.

In the case of SNMS, the enrichment ratio stood at 12.

Regarding SNME, the enrichment ratio came out at 14.4.
